Data as given in the supplement of paper PMC8728848.
Only a selection was taken, and the strongest signals are over-represented in it overall.

Tests used:
Test in all cases: glycan array binding signal (z-score within array); higher = stronger binding
Settings in all cases: glycan notation: IUPAC condensed, linker removed
[1] = molecular target: Fuc(a1-2)Gal(b1-3)GalNAc(a1-3)[Fuc(a1-2)]Gal(b1-4)Glc
Method in brief: (§1)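 The Consortium for Functional Glycomics database supplied 3228 glycan arrays, of which those lacking an available protein sequence were dropped. The binding signal, a within-array Z-score, was averaged across arrays of the same protein sequence and across linkers. Negative scores can be read as non-binding.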

[2] = molecular target: Fuc(a1-2)Gal(b1-3)GalNAc(b1-3)Gal
Method in brief: as §1

[3] = molecular target: Fuc(a1-2)Gal(b1-3)GlcNAc(b1-2)Man(a1-3)[Fuc(a1-2)Gal(b1-3)GlcNAc(b1-2)Man(a1-6)]Man(b1-4)GlcNAc(b1-4)[Fuc(a1-6)]GlcNAc
Method in brief: as §1

[4] = molecular target: Fuc(a1-2)Gal(b1-3)GlcNAc6S
Method in brief: as §1

Fuc(a1-2)Gal(b1-4)Glc = molecular target: Fuc(a1-2)Gal(b1-4)Glc
Method in brief: as §1

[5] = molecular target: Fuc(a1-2)[Gal(a1-3)]Gal(b1-4)GlcNAc(b1-2)Man
Method in brief: as §1

[6] = molecular target: Fuc(a1-2)[GalNAc(a1-3)]Gal(b1-3)GlcNAc(b1-6)GalNAc
Method in brief: as §1

[7] = molecular target: Fuc(a1-2)[GalNAc(a1-3)]Gal(b1-4)GlcNAc(b1-6)GalNAc
Method in brief: as §1

[8] = molecular target: Fuc(a1-2)[GalNAc(a1-3)]Gal(b1-4)[Fuc(a1-3)]GlcNAc
Method in brief: as §1

[9] = molecular target: Fuc(a1-2)[GalNAc(a1-4)]Gal(b1-4)GlcNAc
Method in brief: as §1

[10] = molecular target: Fuc(a1-3)[GalNAc(b1-4)]GlcNAc6S
Method in brief: as §1

Gal(a1-3)Gal = molecular target: Gal(a1-3)Gal
Method in brief: as §1

Gal(a1-4)Gal(b1-4)GlcNAc = molecular target: Gal(a1-4)Gal(b1-4)GlcNAc
Method in brief: as §1

Gal(b1-2)Gal = molecular target: Gal(b1-2)Gal
Method in brief: as §1

[11] = molecular target: Gal(b1-3)GlcNAc(b1-2)Man(a1-3)[Gal(b1-3)GlcNAc(b1-2)Man(a1-6)]Man(b1-4)GlcNAc(b1-4)[Fuc(a1-6)]GlcNAc
Method in brief: as §1

[12] = molecular target: Gal(b1-3)GlcNAc(b1-2)[Gal(b1-3)GlcNAc(b1-6)]Man(a1-6)[Gal(b1-3)GlcNAc(b1-2)Man(a1-3)]Man(b1-4)GlcNAc(b1-4)GlcNAc
Method in brief: as §1

[13] = molecular target: Gal(b1-3)GlcNAc(b1-3)Gal(b1-4)[Fuc(a1-3)]GlcNAc(b1-6)[Gal(b1-3)GlcNAc(b1-3)]Gal(b1-4)Glc
Method in brief: as §1

[14] = molecular target: Gal(b1-3)[Fuc(a1-4)]GlcNAc(b1-6)GalNAc
Method in brief: as §1

[15] = molecular target: Gal(b1-3)[Neu5Ac(a2-6)]GalNAc
Method in brief: as §1

[16] = molecular target: Gal(b1-4)GlcNAc(b1-2)[Gal(b1-4)GlcNAc(b1-6)]Man(a1-6)[Gal(b1-4)GlcNAc(b1-2)Man(a1-3)]Man(b1-4)GlcNAc(b1-4)GlcNAc
Method in brief: as §1

[17] = molecular target: Gal(b1-4)GlcNAc(b1-2)[Gal(b1-4)GlcNAc(b1-6)]Man(a1-6)[Gal(b1-4)GlcNAc(b1-2)Man(a1-3)]Man(b1-4)GlcNAc(b1-4)[Fuc(a1-6)]GlcNAc
Method in brief: as §1

[18] = molecular target: Gal(b1-4)GlcNAc(b1-3)Gal(b1-4)GlcNAc(b1-3)Gal(b1-4)GlcNAc(b1-3)Gal(b1-4)GlcNAc(b1-3)Gal(b1-4)GlcNAc(b1-2)[Gal(b1-4)GlcNAc(b1-3)Gal(b1-4)GlcNAc(b1-3)Gal(b1-4)GlcNAc(b1-3)Gal(b1-4)GlcNAc(b1-3)Gal(b1-4)GlcNAc(b1-6)]Man(a1-6)[Gal(b1-4)GlcNAc(b1-3)Gal(b1-4)GlcNAc(b1-3)Gal(b1-4)GlcNAc(b1-3)Gal(b1-4)GlcNAc(b1-3)Gal(b1-4)GlcNAc(b1-2)Man(a1-3)]Man(b1-4)GlcNAc(b1-4)[Fuc(a1-6)]GlcNAc
Method in brief: as §1

Gal4S(b1-4)GlcNAc = molecular target: Gal4S(b1-4)GlcNAc
Method in brief: as §1

GalNAc(b1-3)Gal = molecular target: GalNAc(b1-3)Gal
Method in brief: as §1

GalNAc(b1-4)GlcNAc = molecular target: GalNAc(b1-4)GlcNAc
Method in brief: as §1

GalNAc3S(b1-4)GlcNAc3S = molecular target: GalNAc3S(b1-4)GlcNAc3S
Method in brief: as §1

GalNAc6S(b1-4)GlcNAc = molecular target: GalNAc6S(b1-4)GlcNAc
Method in brief: as §1

[19] = molecular target: GlcNAc(b1-3)Gal(b1-4)GlcNAc(b1-2)[GlcNAc(b1-3)Gal(b1-4)GlcNAc(b1-6)]Man(a1-6)[GlcNAc(b1-3)Gal(b1-4)GlcNAc(b1-2)Man(a1-3)]Man(b1-4)GlcNAc(b1-4)GlcNAc
Method in brief: as §1

[20] = molecular target: GlcNAc(b1-3)Gal(b1-4)GlcNAc(b1-3)Gal(b1-4)GlcNAc(b1-2)Man(a1-3)[GlcNAc(b1-3)Gal(b1-4)GlcNAc(b1-3)Gal(b1-4)GlcNAc(b1-2)Man(a1-6)]Man(b1-4)GlcNAc(b1-4)[Fuc(a1-6)]GlcNAc
Method in brief: as §1

[21] = molecular target: GlcNAc(b1-4)[GlcNAc(b1-6)]GalNAc
Method in brief: as §1

Man(a1-3)[Man(a1-6)]Man = molecular target: Man(a1-3)[Man(a1-6)]Man
Method in brief: as §1

[22] = molecular target: Neu5Ac(a2-3)Gal(b1-3)GlcNAc(b1-2)Man
Method in brief: as §1

[23] = molecular target: Neu5Ac(a2-3)Gal(b1-3)GlcNAc(b1-6)GalNAc
Method in brief: as §1

[24] = molecular target: Neu5Ac(a2-3)Gal(b1-4)GlcNAc(b1-3)Gal(b1-4)GlcNAc(b1-3)Gal(b1-4)GlcNAc(b1-2)Man(a1-3)[Neu5Ac(a2-3)Gal(b1-4)GlcNAc(b1-3)Gal(b1-4)GlcNAc(b1-3)Gal(b1-4)GlcNAc(b1-2)Man(a1-6)]GalNAc
Method in brief: as §1

[25] = molecular target: Neu5Ac(a2-3)Gal(b1-4)GlcNAc(b1-3)Gal(b1-4)GlcNAc(b1-3)GalNAc
Method in brief: as §1

[26] = molecular target: Neu5Ac(a2-3)Gal(b1-4)GlcNAc(b1-3)GalNAc
Method in brief: as §1

[27] = molecular target: Neu5Ac(a2-3)Gal(b1-4)GlcNAc(b1-6)GalNAc
Method in brief: as §1

[28] = molecular target: Neu5Ac(a2-6)Gal(b1-4)GlcNAc(b1-2)[Neu5Ac(a2-6)Gal(b1-4)GlcNAc(b1-4)]Man(a1-3)[GlcNAc(b1-4)][Neu5Ac(a2-6)Gal(b1-4)GlcNAc(b1-2)[Neu5Ac(a2-6)Gal(b1-4)GlcNAc(b1-6)]Man(a1-6)]Man(b1-4)GlcNAc(b1-4)GlcNAc
Method in brief: as §1

[29] = molecular target: Neu5Ac(a2-6)Gal(b1-4)GlcNAc(b1-3)GalNAc
Method in brief: as §1

[30] = molecular target: Neu5Ac(a2-6)Gal(b1-4)GlcNAc(b1-6)[Gal(b1-3)GlcNAc(b1-3)]Gal(b1-4)Glc
Method in brief: as §1

Neu5Ac(a2-6)GalNAc = molecular target: Neu5Ac(a2-6)GalNAc
Method in brief: as §1

[31] = molecular target: Neu5Ac(a2-6)GalNAc(b1-4)GlcNAc6S
Method in brief: as §1

[32] = molecular target: Neu5Ac(a2-8)Neu5Ac(a2-3)[Gal(b1-3)GalNAc(b1-4)]Gal(b1-4)Glc
Method in brief: as §1

[33] = molecular target: Neu5Gc(a2-3)Gal(b1-4)GlcNAc
Method in brief: as §1

[34] = molecular target: Neu5Gc(b2-6)Gal(b1-4)GlcNAc
Method in brief: as §1

B1: Cohesin-mDC-ASGPR (Macaca mulatta) (protein)
chain: LDITSHHHHHHDDLDAVRIKVDTVNAKPGDTVRIPVRFSGIPSKGIANCDFVYSYDPNVLEIIEIEPGDIIVDPNPDKSFDTAVYPDRKIIVFLFAEDSGTGAYAITKDGVFATIVAKVKEGAPNGLSVIKFVEVGGFANNDLVEQKTQFFDGGVNVGDTTEPATPTTPVTTPTTTDDLDAASSQNSKFQRDLVTLRTDFSNFTSNTVAEIQALTSQGSSVEEMIASLKAEVEVIKQEQQAVHSEMLLRVQRLMQDLNKLTCQVATLKNNASTERTCCPVNWVEHQDSCYWFSRSGMPWAEAEKHCQLENAHLVVINSREEQNFVQEHLSFAYTWMGLSDREGAWKWVDGTDYETGFQNWKPGQPDDWQGHGLGGGEDCAHFHPDGRWNDDVCQRPYYWVCEAGLTQASQESH
- glycan array binding signal (z-score) [1]: -0.406
- glycan array binding signal (z-score) [2]: 0.568
- glycan array binding signal (z-score) [3]: -0.227
- glycan array binding signal (z-score) [4]: 0.873
- glycan array binding signal (z-score) (Fuc(a1-2)Gal(b1-4)Glc): -0.387
- glycan array binding signal (z-score) [5]: -0.34
- glycan array binding signal (z-score) [6]: 3.22
- glycan array binding signal (z-score) [7]: 3.46
- glycan array binding signal (z-score) [8]: 0.425
- glycan array binding signal (z-score) [9]: 3.47
- glycan array binding signal (z-score) [10]: 3.4
- glycan array binding signal (z-score) (Gal(a1-3)Gal): -0.427
- glycan array binding signal (z-score) (Gal(a1-4)Gal(b1-4)GlcNAc): -0.412
- glycan array binding signal (z-score) (Gal(b1-2)Gal): -0.312
- glycan array binding signal (z-score) [11]: -0.402
- glycan array binding signal (z-score) [12]: -0.399
- glycan array binding signal (z-score) [13]: -0.418
- glycan array binding signal (z-score) [14]: 3.02
- glycan array binding signal (z-score) [15]: -0.372
- glycan array binding signal (z-score) [16]: -0.394
- glycan array binding signal (z-score) [17]: -0.418
- glycan array binding signal (z-score) [18]: -0.379
- glycan array binding signal (z-score) (Gal4S(b1-4)GlcNAc): -0.407
- glycan array binding signal (z-score) (GalNAc(b1-3)Gal): 3.51
- glycan array binding signal (z-score) (GalNAc(b1-4)GlcNAc): 3.5
- glycan array binding signal (z-score) (GalNAc3S(b1-4)GlcNAc3S): -0.428
- glycan array binding signal (z-score) (GalNAc6S(b1-4)GlcNAc): 3.82
- glycan array binding signal (z-score) [19]: -0.07
- glycan array binding signal (z-score) [20]: -0.329
- glycan array binding signal (z-score) [21]: -0.393
- glycan array binding signal (z-score) (Man(a1-3)[Man(a1-6)]Man): -0.397
- glycan array binding signal (z-score) [22]: -0.342
- glycan array binding signal (z-score) [23]: 3.56
- glycan array binding signal (z-score) [24]: -0.248
- glycan array binding signal (z-score) [25]: -0.413
- glycan array binding signal (z-score) [26]: -0.418
- glycan array binding signal (z-score) [27]: 3.67
- glycan array binding signal (z-score) [28]: -0.401
- glycan array binding signal (z-score) [29]: 2.03
- glycan array binding signal (z-score) [30]: -0.418
- glycan array binding signal (z-score) (Neu5Ac(a2-6)GalNAc): 3.61
- glycan array binding signal (z-score) [31]: 2.56
- glycan array binding signal (z-score) [32]: 3.49
- glycan array binding signal (z-score) [33]: -0.399
- glycan array binding signal (z-score) [34]: -0.424
